# Data from PubChem BioAssay AID1347416 (National Center for Advancing Translational Sciences (NCATS), 2020).
# In all, about 4,100 compounds went through this assay and about 1,600 (39%) were called active. Inconclusive results (about 25%) are left out. This is one part of the list. Values without a mark were called inactive. Calls follow the shape of the dose curve; as a rule, active = well fitted inhibition curve with a large enough effect; inconclusive = small, poorly fitted or top-dose-only effect; inactive = no such curve, though single readings can be large or run the other way.
# Assay: qHTS Validation assay for Inhibitors of Plasmodium falciparum Dd2 growth in vitro; also: nearly all actives have a fitted effect of over 70% in size
# Settings: P. falciparum Dd2 in RBCs, SYBR Green growth, 72 h; series mostly up to 28.7 µM; activity change, negative = inhibition: at the top concentration
# In short: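 P. falciparum Dd2-infected red blood cells (2.5% hematocrit, 0.3% parasitemia) grown 72 h at 37 °C under 5% O2 with compounds in a titration, 29 uM to 0.5 nM final. Growth read as SYBR Green-1 fluorescence after ~16 h lysis; artesunate 300 nM as positive control.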
# % is scaled to controls: 0 for no effect and ±100 for the full control effect; potency is read from the fitted curve at half-maximal effect.
Compound,Potency,"activity change, negative = inhibition"
CCc1nn2cc(C(=O)c3cc(C)ccc3O)cnc2c1-c1ccc(F)cc1,9.44 µM (active),
O=C(Nc1nnc(SCc2ccc(F)cc2)s1)c1ccccn1,8.41 µM (active),
CN1CCN(c2ccc(-c3cccc(N)c3)nn2)CC1,,-6.65%
COCCNC(=O)[C@@H]1C[C@@H](O)CN1C1CCN(C(=O)Cc2ccccc2)CC1,,0.0678%
COc1cccc(CN2CCC3(CC2)OC(=O)N(Cc2ccccc2)C3(C)c2ccccc2)c1 (configuration not stated),15 µM (active),
Cc1ccsc1CN1CC(Oc2ccccc2C(=O)NC2CC2)C1,,-24.7%
N=c1c2c(n(Cc3ccccc3)c3c1CCC3)CCC2,4.22 µM (active),
COc1ccc(C2Sc3ccccc3NC3=C2C(=O)c2ccccc23)c(OC)c1OC (configuration not stated),0.75 µM (active),
COc1ccc(C(=O)N2CCC[C@H]2c2nc(-c3ccccc3Cl)no2)cc1OC,,4.37%
O=C1CC2CCCC(C1)N2C(=O)c1ccc(C(F)(F)F)cc1,,35.6% [at 43.1 µM]
COc1ccc(C)cc1NC(=O)N1c2ccccc2CC1c1nc(C2CC2)no1 (configuration not stated),,-12.9%
Cc1cc2c(c3oc(=O)c4ccccc4c13)CN(Cc1ccc(F)cc1)CO2,2.66 µM (active),
c1ccc(-c2ccc3ncc(Nc4cccnc4)n3n2)cc1,4.85 µM (active),
Cc1nnc(NC(=O)C2c3ccccc3C(=O)N(CC(C)C)C23CCCCC3)s1 (configuration not stated),15 µM (active),
O=C(Nc1ccc(F)c(F)c1)c1ccc(=O)n(Cc2ccc(F)cc2)c1,,3.37%
CNCC(=O)N1C[C@@H](C(=O)O)[C@H](c2ccccc2)C1,,41.5%
COc1cncc(-c2cc(C(=O)NCc3cccnc3)c3c(c2)N(C)CCO3)c1,,9.35% [at 43.1 µM]
O=C(Nc1nc(-c2ccccn2)cs1)c1ccc(F)c(S(=O)(=O)N2CCOCC2)c1,2.11 µM (active),
CCCn1c(C)cnc1CC1CCN(S(=O)(=O)c2ccc3c(c2)CCC3)C1 (configuration not stated),9.44 µM (active),
Cc1ccc(C)c(CN2C(=O)c3ccccc3S(=O)(=O)c3ccc(C(=O)N4CCCCCC4)cc32)c1,,-26.1%
Cc1onc(-c2ccc(Cl)cc2)c1-c1ccnn1S(=O)(=O)c1cccc(C(F)(F)F)c1,4.73 µM (active),
NC(=O)CN1C(=O)CO[C@H]2CN(Cc3ccc4c(c3)OCO4)C[C@H]21,,59.2% [at 43.1 µM]
Cc1nn(-c2ccc(C(C)C)cc2)c(C)c1[C@@H]1C=C[C@@H](NCc2ccccc2)C1,21.7 µM (active),
CC(=O)N(C)C1CCCc2ccccc21 (configuration not stated),,45.2% [at 57.5 µM]

Compound,Potency,"activity change, negative = inhibition"
CCOC(=O)Cn1c(=NC(=O)C2CC2)sc2c(C)cc(C)cc21,,-25.1%
CCOC(=O)Cc1csc(NC(=S)NC(=O)c2ccc(C)cc2)n1,,37.3%
Cc1cc(C)cc(N2C(N)=NC(N)=NC2c2cccc(Cl)c2)c1 (configuration not stated),,-28.9%
COc1ccccc1C(=O)N1CCCN(c2nnc3cccc(C)n23)CC1,,9.24%
COc1ccc2cc3cc(C(=O)NCCC(C)C)oc3nc2c1,,61.6%
COc1cc(C2CC(=O)N(Cc3ccc(F)cc3)c3ccccc3S2)cc(OC)c1OC (configuration not stated),2.11 µM (active),
Cc1nn2c3c(cnc2c1-c1ccccc1)C(=O)CC(c1ccco1)C3 (configuration not stated),9.44 µM (active),
COc1cccc(C2C3=C(N=c4s/c(=C\c5ccccc5O)c(=O)n42)c2ccccc2CC3)c1OC (configuration not stated),2.99 µM (active),
C=C(C)COc1ccc(-c2ncncc2-c2ccc(Br)cc2)c(O)c1,,-25.8%
COc1ccc2c(c1)OC(C)(C)C(c1ccccc1)C2c1ccc(OCCN2CCCC2)cc1 (configuration not stated),6.68 µM (active),
COCCN1C(=O)CC[C@]2(C(=O)NCc3ccccc3Cl)CCCC[C@@H]12,,-5.07%
COc1ccc2[nH]c3c(c2c1)CCNC31CCN(C(=O)C(C)(C)C)CC1,,4.8%
CCCCC(CC)CNC(=O)CCCCCn1c(=O)[nH]c2ccsc2c1=O (configuration not stated),,-7.19%
COc1ccc(-n2nc(C(=O)NCCc3ccc(OC)c(OC)c3)c3c4ccccc4n(C)c3c2=O)cc1Cl,2.99 µM (active),
CN1C(=O)c2cncnc2OCC1CNC(=O)Cc1cccs1 (configuration not stated),,1.04% [at 43.1 µM]
COc1ccc(-c2cnc3[nH]cc(CC(=O)NCc4cccnc4)c3c2)cn1,6.85 µM (active),
CCN1CCN(c2ccc(Nc3ccnc4ccccc34)cc2)CC1,1.06 µM (active),
COCCN1C(=O)CS(=O)(=O)C12CCN(C(=O)C1(c3ccccc3)CC1)CC2,,1.25%
Cc1cc(C)cc(C(=O)NC2CCN(c3cc(-c4ccc(F)cc4)[nH]n3)C2)c1 (configuration not stated),,-3.35%
CCCC(O)c1nc2ccccc2n1CCCCOc1ccc(OC)cc1 (configuration not stated),15 µM (active),
O=C(COc1ccc(Cl)cc1)NCCc1csc(-c2cccc(F)c2)n1,,-1.83%
NC(=O)c1ccccc1OCC(=O)N1CC(CNC(=O)Nc2ccccc2)C2(C1)CN(c1ccccc1)C2 (configuration not stated),,-14.4%
CN(C)c1ccc(-c2ccnc(N[C@H]3CO[C@H]4[C@@H]3OC[C@@H]4NC(=O)NCc3ccccc3)n2)cc1,,0.409%
